# Reference: PubChem BioAssay (EPA / NIEHS)
# Inconclusive results are not listed. Active and inactive are the calls of the source. Rule for the calls: active = hit-call score of the fitted dose curve at least 0.9, where 1 is the maximum; inconclusive = response in the unintended direction; inactive = score below 0.9.
# Columns and labels:
# [1] = biological target: human Sirtuin 1 (SIRT1), SIRT1 (gene 23411) (UniProt Q96EB6); test: NVS_ENZ_hSIRT1: NovaScreen (NVS) Enzymatic Assay for human Sirtuin 1 (SIRT1) (AID 2283219)
# Outline: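 Cell-free recombinant SIRT1 with a fluorescent substrate; substrate and product separated by electrophoretic mobility shift and read by fluorescence intensity, 1 h after dosing. Primary screen at 25 uM in duplicate; hits re-run in concentration-response up to 50 uM, relative to DMSO.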
# [2] = biological target: rabbit Imidazoline 2 Central (I2C), CKB (gene 100009085) (UniProt P00567); test: NVS_ENZ_rabI2C: NovaScreen (NVS) Enzymatic Assay for rabbit Imidazoline 2 Central (I2C) (AID 2283228)
# Outline: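 Rabbit brain membranes, cell-free; readout by filter-based scintillation counting 1.5 hours after dosing, loss of signal vs DMSO. Initial duplicate test at 25 uM, then concentration-response with 50 uM top concentration.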
# [3] = biological target: human Sirtuin 2 (SIRT2), SIRT2 (gene 22933) (UniProt Q8IXJ6); test: NVS_ENZ_hSIRT2: NovaScreen (NVS) Enzymatic Assay for human Sirtuin 2 (SIRT2) (AID 2283217)
# Outline: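 Single-point duplicate screen at 25 uM, then concentration-response (max 50 uM) for chemicals passing threshold. Enzyme activity of recombinant human SIRT2 measured after 1 hr by fluorescence with mobility-shift separation of product; DMSO baseline.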
# [4] = biological target: human SRC Proto-Oncogene, Non-receptor Tyrosine Kinase (SRC), SRC (gene 6714) (UniProt P12931); test: NVS_ENZ_hSRC: NovaScreen (NVS) Enzymatic Assay for human SRC Proto-Oncogene, Non-receptor Tyrosine Kinase (SRC) (AID 2283223)
# human SRC Proto-Oncogene, Non-receptor Tyrosine Kinase (SRC), SRC (gene 6714), sequence (P12931 whole entry, looked up): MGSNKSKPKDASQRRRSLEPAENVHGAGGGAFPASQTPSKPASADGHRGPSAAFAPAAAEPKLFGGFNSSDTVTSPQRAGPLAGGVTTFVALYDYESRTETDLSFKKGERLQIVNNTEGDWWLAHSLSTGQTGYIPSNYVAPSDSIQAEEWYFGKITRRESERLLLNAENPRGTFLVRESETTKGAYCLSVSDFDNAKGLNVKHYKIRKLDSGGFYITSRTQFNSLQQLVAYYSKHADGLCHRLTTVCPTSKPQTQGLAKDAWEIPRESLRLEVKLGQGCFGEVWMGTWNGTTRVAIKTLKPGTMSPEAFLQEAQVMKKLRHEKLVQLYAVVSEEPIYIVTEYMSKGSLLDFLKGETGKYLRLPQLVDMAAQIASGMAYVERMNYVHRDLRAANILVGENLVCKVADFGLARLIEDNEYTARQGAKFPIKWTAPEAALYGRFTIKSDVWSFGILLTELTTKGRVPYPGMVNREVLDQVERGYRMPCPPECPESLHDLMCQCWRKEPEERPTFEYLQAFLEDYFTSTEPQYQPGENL
# Outline: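 Compounds passing 30% inhibition at 25 uM (duplicate) were titrated to a top concentration of 50 uM. Enzyme activity read by fluorescence with mobility-shift substrate/product separation after 1 h; DMSO baseline.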
# [5] = biological target: human Tyrosine Protein Kinase Receptor Tie-2 (Tie2), TEK (gene 7010) (UniProt Q02763); test: NVS_ENZ_hTie2: NovaScreen (NVS) Enzymatic Assay for human Tyrosine Protein Kinase Receptor Tie-2 (Tie2) (AID 2283225)
# human Tyrosine Protein Kinase Receptor Tie-2 (Tie2), TEK (gene 7010), sequence (Q02763 whole entry, looked up): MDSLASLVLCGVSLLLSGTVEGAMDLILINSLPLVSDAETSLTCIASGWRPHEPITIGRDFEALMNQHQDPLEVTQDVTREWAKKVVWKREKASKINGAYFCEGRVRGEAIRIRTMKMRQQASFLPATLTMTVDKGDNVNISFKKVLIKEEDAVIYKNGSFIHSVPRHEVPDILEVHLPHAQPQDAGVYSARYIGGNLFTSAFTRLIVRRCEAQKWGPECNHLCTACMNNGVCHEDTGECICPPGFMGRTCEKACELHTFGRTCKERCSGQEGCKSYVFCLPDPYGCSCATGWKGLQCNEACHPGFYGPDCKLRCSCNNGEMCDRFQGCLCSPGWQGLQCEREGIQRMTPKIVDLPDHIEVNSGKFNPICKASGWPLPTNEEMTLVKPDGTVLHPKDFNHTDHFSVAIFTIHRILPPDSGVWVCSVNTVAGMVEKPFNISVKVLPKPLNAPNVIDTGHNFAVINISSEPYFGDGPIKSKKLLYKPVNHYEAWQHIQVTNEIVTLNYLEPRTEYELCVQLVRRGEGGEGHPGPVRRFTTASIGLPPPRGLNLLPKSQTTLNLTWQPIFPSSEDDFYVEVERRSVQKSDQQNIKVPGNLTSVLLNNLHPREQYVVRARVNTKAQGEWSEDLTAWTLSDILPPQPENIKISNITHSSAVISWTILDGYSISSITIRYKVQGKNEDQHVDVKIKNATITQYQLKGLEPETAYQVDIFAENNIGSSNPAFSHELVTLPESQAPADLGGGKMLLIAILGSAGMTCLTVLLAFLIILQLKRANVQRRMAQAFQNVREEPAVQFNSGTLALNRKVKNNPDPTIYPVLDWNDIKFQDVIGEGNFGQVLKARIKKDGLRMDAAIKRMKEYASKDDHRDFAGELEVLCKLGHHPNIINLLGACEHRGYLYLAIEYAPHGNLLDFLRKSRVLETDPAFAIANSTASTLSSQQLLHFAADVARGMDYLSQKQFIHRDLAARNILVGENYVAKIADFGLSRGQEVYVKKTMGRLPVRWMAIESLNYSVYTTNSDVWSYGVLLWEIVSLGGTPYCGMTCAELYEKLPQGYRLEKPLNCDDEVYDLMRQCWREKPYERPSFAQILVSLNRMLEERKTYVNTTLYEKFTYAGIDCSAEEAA
# Experimental: (§1) NVS_ENZ_hTie2 is a biochemical, single-readout assay that uses extracted gene-proteins in a cell-free assay. Measurements were taken 1 hour after chemical dosing in a 384-well plate.NVS_ENZ_hTie2 is one of one assay component(s) measured or calculated from the NVS_ENZ_hTie2 assay. It is designed to make measurements of enzyme activity, a form of enzyme reporter, as detected with fluorescence intensity signals by Fluorescence and electrophoretic mobility shift technology.Data from the assay component NVS_ENZ_hTie2 was analyzed into 1 assay endpoint. This assay endpoint, NVS_ENZ_hTie2, was analyzed in the positive analysis fitting direction relative to DMSO as the negative control and baseline of activity. Using a type of enzyme reporter, loss-of-signal activity can be used to understand changes in the enzymatic activity as they relate to the gene TEK. Furthermore, this assay endpoint can be referred to as a primary readout, because this assay has produced multiple assay endpoints where this one serves a enzymatic activity function. To generalize the intended target to other relatable targets, this assay endpoint is annotated to the kinase intended target family, where the subfamily is receptor tyrosine kinase.
# Binding assays used specific radioligands (tritiated, iodinated) with non-radioactive competitive displacement ligands in agonist or antagonist protocols (as indicated) and various reference compounds and inhibitors to titrate specific binding to receptors and transporters. Most enzyme assays (CYPs, kinases, phosphatases, proteases, HDACs) used recombinant protein and specific substrates (fluorescence mostly, some colorimetric and radioactive) and inhibitors, followed by a biochemical separation of substrate and product. All assays for the biochemical HTS were initially run in duplicate at a single concentration (10 uM for CYP450 assays and 25 uM for all others). Assay-chemical combinations meeting a pre-defined threshold (e.g., 30% inhibition and other criteria defined below) were then run in singleton concentration-response format with maximum concentration of 20 uM for CYPs and 50 uM for all others. Each assay was run with positive and negative controls, and concurrent controls on every plate. The follow-up (secondary) screen tested active chemical-pairs in concentration series, as well as a few additional assays not tested in the primary screen, some selected negative inactives, and several cases re-run in the concentration series for confirmatory purposes.
# [6] = biological target: human Vascular Endothelial Growth Factor Receptor 1 (VEGFR1), FLT1 (gene 2321) (UniProt P17948); test: NVS_ENZ_hVEGFR1: NovaScreen (NVS) Enzymatic Assay for human Vascular Endothelial Growth Factor Receptor 1 (VEGFR1) (AID 2283226)
# human Vascular Endothelial Growth Factor Receptor 1 (VEGFR1), FLT1 (gene 2321), sequence (P17948 whole entry, looked up): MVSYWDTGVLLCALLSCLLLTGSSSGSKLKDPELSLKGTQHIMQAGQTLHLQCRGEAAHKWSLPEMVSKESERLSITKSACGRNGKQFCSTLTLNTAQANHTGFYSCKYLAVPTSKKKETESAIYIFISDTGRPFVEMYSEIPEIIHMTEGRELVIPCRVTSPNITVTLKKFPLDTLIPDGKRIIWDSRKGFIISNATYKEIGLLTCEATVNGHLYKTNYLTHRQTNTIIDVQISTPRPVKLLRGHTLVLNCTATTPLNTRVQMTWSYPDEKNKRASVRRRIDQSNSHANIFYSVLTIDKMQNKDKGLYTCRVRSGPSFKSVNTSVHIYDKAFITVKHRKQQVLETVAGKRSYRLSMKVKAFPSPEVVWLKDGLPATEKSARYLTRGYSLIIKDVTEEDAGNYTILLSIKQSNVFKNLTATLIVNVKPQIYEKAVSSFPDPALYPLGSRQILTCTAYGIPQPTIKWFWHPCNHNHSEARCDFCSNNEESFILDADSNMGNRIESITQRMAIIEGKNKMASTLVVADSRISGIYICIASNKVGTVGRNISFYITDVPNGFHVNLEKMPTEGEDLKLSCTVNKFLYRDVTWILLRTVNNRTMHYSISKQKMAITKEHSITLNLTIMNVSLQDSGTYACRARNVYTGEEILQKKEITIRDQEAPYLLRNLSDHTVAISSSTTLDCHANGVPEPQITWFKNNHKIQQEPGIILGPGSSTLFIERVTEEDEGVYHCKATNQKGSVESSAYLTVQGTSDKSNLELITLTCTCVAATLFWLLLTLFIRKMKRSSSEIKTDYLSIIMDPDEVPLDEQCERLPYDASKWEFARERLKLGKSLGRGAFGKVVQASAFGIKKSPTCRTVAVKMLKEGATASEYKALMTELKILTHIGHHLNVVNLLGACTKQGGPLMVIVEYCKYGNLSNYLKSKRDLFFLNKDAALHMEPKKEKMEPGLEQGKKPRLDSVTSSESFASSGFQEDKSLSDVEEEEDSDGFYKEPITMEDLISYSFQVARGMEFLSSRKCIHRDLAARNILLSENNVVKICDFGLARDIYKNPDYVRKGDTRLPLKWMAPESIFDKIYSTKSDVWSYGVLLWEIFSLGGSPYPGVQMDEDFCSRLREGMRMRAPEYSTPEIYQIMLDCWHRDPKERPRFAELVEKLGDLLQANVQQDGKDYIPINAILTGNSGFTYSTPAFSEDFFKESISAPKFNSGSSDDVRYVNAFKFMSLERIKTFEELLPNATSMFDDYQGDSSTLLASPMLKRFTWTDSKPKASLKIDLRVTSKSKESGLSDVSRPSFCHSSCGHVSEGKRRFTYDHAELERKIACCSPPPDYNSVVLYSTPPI
# Outline: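 Kinase activity of recombinant human VEGFR1 was read by fluorescence after electrophoretic separation of product from substrate, 1 h post-dosing; initial duplicate single-point testing at 25 uM, followed by concentration-series follow-up, with DMSO as baseline.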
# [7] = biological target: human Raf-1 Proto-Oncogene, serine/threonine Kinase (RAF1), RAF1 (gene 5894) (UniProt P04049); test: NVS_ENZ_hRAF1: NovaScreen (NVS) Enzymatic Assay for human Raf-1 Proto-Oncogene, serine/threonine Kinase (RAF1) (AID 2283216)
# human Raf-1 Proto-Oncogene, serine/threonine Kinase (RAF1), RAF1 (gene 5894), sequence (P04049 whole entry, looked up): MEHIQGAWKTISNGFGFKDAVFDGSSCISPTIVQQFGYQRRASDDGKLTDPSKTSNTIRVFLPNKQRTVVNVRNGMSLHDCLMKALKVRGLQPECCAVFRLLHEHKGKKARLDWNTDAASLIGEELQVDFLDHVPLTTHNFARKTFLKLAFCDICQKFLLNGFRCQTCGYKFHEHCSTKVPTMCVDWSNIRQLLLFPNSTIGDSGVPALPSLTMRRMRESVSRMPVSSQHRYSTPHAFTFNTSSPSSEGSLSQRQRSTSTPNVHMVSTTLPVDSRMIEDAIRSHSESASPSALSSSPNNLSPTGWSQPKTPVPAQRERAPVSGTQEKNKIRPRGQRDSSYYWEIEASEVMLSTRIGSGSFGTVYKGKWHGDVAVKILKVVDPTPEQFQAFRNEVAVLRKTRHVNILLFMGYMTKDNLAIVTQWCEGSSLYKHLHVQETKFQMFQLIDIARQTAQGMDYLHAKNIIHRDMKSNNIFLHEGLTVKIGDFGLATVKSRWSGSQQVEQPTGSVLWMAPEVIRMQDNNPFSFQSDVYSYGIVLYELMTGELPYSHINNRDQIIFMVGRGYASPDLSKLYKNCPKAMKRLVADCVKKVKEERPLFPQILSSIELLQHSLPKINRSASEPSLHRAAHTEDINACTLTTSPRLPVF
# Outline: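 Single-point screening at 25 uM (duplicate), followed by singleton concentration-response to 50 uM maximum for chemicals exceeding threshold. Enzyme activity from fluorescent substrate-product mobility-shift separation after 1 h, relative to DMSO.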
# [8] = biological target: human Protein Tyrosine Phosphatase Receptor Type M (PTPRM), PTPRM (gene 5797) (UniProt P28827); test: NVS_ENZ_hPTPRM: NovaScreen (NVS) Enzymatic Assay for human Protein Tyrosine Phosphatase Receptor Type M (PTPRM) (AID 2283215)
# Experimental: NVS_ENZ_hPTPRM is a biochemical, single-readout assay that uses extracted gene-proteins in a cell-free assay. Measurements were taken 1.33 hours after chemical dosing in a 384-well plate.NVS_ENZ_hPTPRM is one of one assay component(s) measured or calculated from the NVS_ENZ_hPTPRM assay. It is designed to make measurements of enzyme activity, a form of enzyme reporter, as detected with fluorescence intensity signals by Fluorescence and electrophoretic mobility shift technology.Data from the assay component NVS_ENZ_hPTPRM was analyzed into 1 assay endpoint. This assay endpoint, NVS_ENZ_hPTPRM, was analyzed in the positive analysis fitting direction relative to DMSO as the negative control and baseline of activity. Using a type of enzyme reporter, loss-of-signal activity can be used to understand changes in the enzymatic activity as they relate to the gene PTPRM. Furthermore, this assay endpoint can be referred to as a primary readout, because this assay has produced multiple assay endpoints where this one serves a enzymatic activity function. To generalize the intended target to other relatable targets, this assay endpoint is annotated to the phosphatase intended target family, where the subfamily is receptor tyrosine phosphatase.
# Binding assays used specific radioligands (tritiated, iodinated) with non-radioactive competitive displacement ligands in agonist or antagonist protocols (as indicated) and various reference compounds and inhibitors to titrate specific binding to receptors and transporters. Most enzyme assays (CYPs, kinases, phosphatases, proteases, HDACs) used recombinant protein and specific substrates (fluorescence mostly, some colorimetric and radioactive) and inhibitors, followed by a biochemical separation of substrate and product. All assays for the biochemical HTS were initially run in duplicate at a single concentration (10 uM for CYP450 assays and 25 uM for all others). […] Each assay was run with positive and negative controls, and concurrent controls on every plate. […]
# [9] = biological target: human Tropomyosin Receptor Kinase A (TRKA), NTRK1 (gene 4914) (UniProt P04629); test: NVS_ENZ_hTrkA: NovaScreen (NVS) Enzymatic Assay for human Tropomyosin Receptor Kinase A (TRKA) (AID 2283224)
# Experimental: as §1, with “NVS_ENZ_hTrkA” for “NVS_ENZ_hTie2”, “plate.NVS_ENZ_hTrkA” for “plate.NVS_ENZ_hTie2”, “NVS_ENZ_hTrkA,” for “NVS_ENZ_hTie2,”, “NTRK1.” for “TEK.”, “kinase. […]” for “kinase.”
# [10] = biological target: human Vascular Endothelial Growth Factor Receptor 3 (VEGFR3), FLT4 (gene 2324) (UniProt P35916); test: NVS_ENZ_hVEGFR3: NovaScreen (NVS) Enzymatic Assay for human Vascular Endothelial Growth Factor Receptor 3 (VEGFR3) (AID 2283229)
# human Vascular Endothelial Growth Factor Receptor 3 (VEGFR3), FLT4 (gene 2324), sequence (P35916 whole entry, looked up): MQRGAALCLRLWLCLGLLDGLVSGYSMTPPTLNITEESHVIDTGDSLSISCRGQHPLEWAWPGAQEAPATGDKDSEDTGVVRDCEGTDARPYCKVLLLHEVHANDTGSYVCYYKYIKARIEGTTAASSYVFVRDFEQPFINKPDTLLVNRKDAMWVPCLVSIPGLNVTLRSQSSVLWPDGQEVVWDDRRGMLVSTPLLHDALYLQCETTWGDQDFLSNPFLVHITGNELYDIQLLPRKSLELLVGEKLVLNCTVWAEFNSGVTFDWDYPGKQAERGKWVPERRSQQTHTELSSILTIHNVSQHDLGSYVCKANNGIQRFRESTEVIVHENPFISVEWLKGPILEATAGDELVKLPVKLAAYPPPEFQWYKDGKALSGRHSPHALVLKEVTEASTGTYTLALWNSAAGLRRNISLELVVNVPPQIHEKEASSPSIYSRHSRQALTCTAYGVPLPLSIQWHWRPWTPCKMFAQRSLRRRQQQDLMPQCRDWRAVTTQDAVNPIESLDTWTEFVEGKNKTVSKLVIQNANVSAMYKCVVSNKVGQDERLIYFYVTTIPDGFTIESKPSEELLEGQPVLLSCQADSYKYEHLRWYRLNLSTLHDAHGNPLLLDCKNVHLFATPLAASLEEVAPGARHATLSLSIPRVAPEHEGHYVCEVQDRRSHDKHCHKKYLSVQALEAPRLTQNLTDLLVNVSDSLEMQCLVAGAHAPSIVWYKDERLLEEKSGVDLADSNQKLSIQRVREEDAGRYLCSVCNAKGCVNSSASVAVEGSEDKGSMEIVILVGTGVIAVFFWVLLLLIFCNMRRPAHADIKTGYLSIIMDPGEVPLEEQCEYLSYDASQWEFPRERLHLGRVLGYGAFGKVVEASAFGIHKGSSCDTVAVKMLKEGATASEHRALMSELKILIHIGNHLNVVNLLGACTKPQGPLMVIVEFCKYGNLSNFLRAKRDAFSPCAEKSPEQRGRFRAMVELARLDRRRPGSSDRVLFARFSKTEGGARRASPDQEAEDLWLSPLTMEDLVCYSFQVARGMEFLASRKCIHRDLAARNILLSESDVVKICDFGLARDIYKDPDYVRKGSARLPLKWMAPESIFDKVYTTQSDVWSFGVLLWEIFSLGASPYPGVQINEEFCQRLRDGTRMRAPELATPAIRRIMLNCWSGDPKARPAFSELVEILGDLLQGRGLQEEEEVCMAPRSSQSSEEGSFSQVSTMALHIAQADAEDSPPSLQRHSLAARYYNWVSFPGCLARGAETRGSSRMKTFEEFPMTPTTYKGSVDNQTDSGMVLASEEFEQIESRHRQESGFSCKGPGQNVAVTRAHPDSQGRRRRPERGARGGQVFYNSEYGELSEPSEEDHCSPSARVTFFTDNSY
# Outline: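 Chemicals first run in duplicate at 25 uM, with actives re-tested in concentration series to a top of 50 uM. Recombinant VEGFR3 activity measured after 1 h via fluorescence with mobility-shift product separation; inhibition fitted relative to DMSO.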
compound,measurement,setting,value
COc1ccccc1N,AC50,[1],25.4 µM (active)
same,outcome,[2],inactive
OCCN(CCO)CCO,outcome,[1],inactive
N#Cc1cccnc1,outcome,[3],inactive
same,outcome,[4],inactive
same,outcome,[5],inactive
same,outcome,[6],inactive
Oc1cc(Cl)c(Cl)cc1Cl,outcome,[7],inactive
Clc1cccc(Cl)c1Cl,outcome,[8],inactive
same,outcome,[7],inactive
same,outcome,[1],inactive
same,outcome,[5],inactive
same,outcome,[6],inactive
CCCCCCCCCCCCc1cccc(S(=O)(=O)O)c1,AC50,[8],14.4 µM (active)
same,AC50,[7],28.8 µM (active)
same,AC50,[9],36.3 µM (active)
same,AC50,[5],12.4 µM (active)
same,AC50,[6],22.9 µM (active)
same,AC50,[10],10.7 µM (active)
CCCCCCCCCCCCOS(=O)(=O)O,AC50,[7],25 µM (active)
same,AC50,[5],26.9 µM (active)
O=C(N[C@H]1CN2CCC1CC2)c1ccc2c(c1)OCCO2,outcome,[7],inactive
same,outcome,[5],inactive
same,outcome,[6],inactive
same,outcome,[10],inactive
C=C(C)C(=O)OCC(CC)CCCC (stereo not drawn),outcome,[6],inactive
COc1nn(C(=O)NS(=O)(=O)c2ccccc2OC(F)(F)F)c(=O)n1C,AC50,[5],24.5 µM (active)
same,AC50,[10],11.4 µM (active)
Nc1c(Oc2ccccc2)cc(O)c2c1C(=O)c1ccccc1C2=O,AC50,[6],0.898 µM (active)
CC(C)O.CC(C)O.OCCN(CCO)CCO.OCCN(CCO)CCO.[Ti],AC50,[8],0.119 µM (active)
same,outcome,[7],inactive
same,AC50,[4],0.00229 µM (active)
same,AC50,[5],3.53 µM (active)
same,AC50,[10],21.8 µM (active)
O=C1c2ccccc2C(=O)C1C(=O)C(c1ccccc1)c1ccc(Cl)cc1 (stereo not drawn),AC50,[5],2.26 µM (active)
same,AC50,[10],2.4 µM (active)
O=C(O)CC(O)(CC(=O)O)C(=O)O,outcome,[7],inactive
O=c1oc2ccccc2c(O)c1C(CC(O)c1ccc(-c2ccc(Br)cc2)cc1)c1ccccc1 (stereo not drawn),AC50,[6],16.9 µM (active)
